The source made the active and inactive calls.

Assay [1] concerns the target Albumin (Bos taurus) (UniProt P02769). Put plainly: compounds binding labelled BSA control protein – biochemical, small-molecule microarray, Alexa647 label, 635/667 nm fluorescence, artefact control for SMM control protein annotation, profiling panel (AID 1118).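 Note: score merges 667 nm emission intensity and signal-to-noise per printed compound spot.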 The note with it: BSA-A647 binding, fluorescence 635 nm, higher = more signal.
A short description of assay [2]: probe aXIP binding to arrayed compounds – biochemical, NeuroSMM set, 635/667 nm fluorescence, primary screen (AID 1119).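 Note: probe is the protein aXip251-270 applied at 1 µg/mL to compound-printed slides; binding of probe to printed compounds measured as 667 nm fluorescence plus signal to noise.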 The following applies: small-molecule microarray, higher = more signal, called active from +8 up or from −8 down.
Assay [3] is described as follows: probe aNOTCH3 binding on compound microarray – biochemical, small-molecule microarray, 635/667 nm fluorescence, primary screen (AID 1120).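 Note: probe is a biotin-tagged antibody raised against NOTCH3 rather than NOTCH3 protein; score merges spot fluorescence near 667 nm with spot signal to noise.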 The note with it: higher = more signal.
Assay [4] in a line: probe aNOTCH2 binding on compound microarray – biochemical, small-molecule microarray, 635/667 nm fluorescence, primary screen (AID 1121).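 Note: score merges feature fluorescence read at 667 nm with its signal to noise.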 The following applies: higher = more signal.
For assay [5], the target named is Carbonic anhydrase 2 (Homo sapiens) (UniProt P00918). Put plainly: compounds binding carbonic anhydrase 2 – biochemical, small-molecule microarray, Alexa647-labelled CAII, profiling panel (AID 1122). The note with it: CAII-A647 binding fluorescence, higher = more signal.
The nature of assay [6]: COS7 lysate on small-molecule microarray, probe aHis, 635 nm (AID 1123).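 Note: z-score combines 667nm fluorescence intensity with signal-to-noise per printed compound spot.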 The note with it: COS7 cell lysate, fluorescence, higher = more signal.
A short description of assay [7]: probe aLAP1 signal on lysate-treated microarray – cell lysate, small-molecule microarray, COS7 lysate, primary screen (AID 1124).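 Note: lysate comes from COS7 cells expressing LAP1 and is applied at 0.3 µg/mL; score merges spot fluorescence near 667 nm with signal-to-noise over triplicate slides.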 The following applies: probe aLAP1, fluorescence, higher = more signal.
The subject of assay [8] is Sam68 (KHDRBS1). The experiment in a line: compounds binding KHDRBS1 protein – biochemical, small-molecule microarray, 635 nm fluorescence, primary screen (AID 1125).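 Note: score merges 667 nm channel intensity with signal to noise over triplicate slides.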 The note with it: higher = more signal.
Assay [9] relates to Chordin-like protein 2 (CHRDL2). Put plainly: compounds binding chordin-like 2 – biochemical, small-molecule microarray, 635 nm fluorescence, primary screen (AID 1126).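 Note: printed compound slides probed with Chrdl2 protein at 4 µg/mL for 1 h at 4 C; score merges 667 nm emission intensity with signal to noise over three replicate slides.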 The note with it: fluorescence 635 nm, higher = more signal.
The target in assay [10] is Concanavalin-A (Canavalia ensiformis) (UniProt P02866). The experiment in a line: compounds binding concanavalin A lectin – biochemical, small-molecule microarray, Alexa647 label, 635 nm, artefact control for SMM control protein annotation, primary screen (AID 1127).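 Note: z combines 667 nm emission intensity with signal-to-noise across three replicate slides.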 The note with it: ConA-A647 binding fluorescence, higher = more signal.
Sequence of Concanavalin-A (Canavalia ensiformis) (P02866 whole entry, looked up): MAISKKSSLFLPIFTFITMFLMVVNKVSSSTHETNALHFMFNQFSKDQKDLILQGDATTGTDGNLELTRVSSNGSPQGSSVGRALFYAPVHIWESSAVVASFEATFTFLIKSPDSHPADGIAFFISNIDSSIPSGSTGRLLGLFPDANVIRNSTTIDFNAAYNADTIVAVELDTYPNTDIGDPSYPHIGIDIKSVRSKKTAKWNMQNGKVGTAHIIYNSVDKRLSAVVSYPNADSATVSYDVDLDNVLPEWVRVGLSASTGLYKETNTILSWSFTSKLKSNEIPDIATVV

Sequence of Albumin (Bos taurus) (P02769 whole entry, looked up): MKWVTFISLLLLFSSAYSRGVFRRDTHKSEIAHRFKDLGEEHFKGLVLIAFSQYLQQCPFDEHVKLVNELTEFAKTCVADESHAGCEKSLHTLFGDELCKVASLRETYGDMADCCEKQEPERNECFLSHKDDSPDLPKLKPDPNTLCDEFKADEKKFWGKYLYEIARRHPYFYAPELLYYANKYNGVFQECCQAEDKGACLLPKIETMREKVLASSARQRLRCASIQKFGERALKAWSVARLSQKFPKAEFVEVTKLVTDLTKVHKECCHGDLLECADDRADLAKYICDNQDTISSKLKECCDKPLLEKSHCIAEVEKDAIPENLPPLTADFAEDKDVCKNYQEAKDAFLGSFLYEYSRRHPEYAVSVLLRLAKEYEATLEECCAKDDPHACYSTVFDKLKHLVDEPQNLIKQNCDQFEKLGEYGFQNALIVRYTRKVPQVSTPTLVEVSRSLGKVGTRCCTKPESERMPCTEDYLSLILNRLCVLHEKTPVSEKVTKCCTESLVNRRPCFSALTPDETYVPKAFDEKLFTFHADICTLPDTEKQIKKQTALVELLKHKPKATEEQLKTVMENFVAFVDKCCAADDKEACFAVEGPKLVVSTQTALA

Regarding `C[C@@H](OCc1ccccc1)C1NC(=O)[C@@]23C(=O)N[C@@H](Cc4ccccc4)C2[C@H](C)[C@@]2(C)O[C@H]2C3/C=C/C/C=C\CNC(=O)[C@H](Cc2ccccc2)NC1=O` (stereo not given in full), the composite z-score was 0.126 in [1]; -0.0026 in [3]; -0.153 in [4]; 0.618 in assay [5]; 0.332 in assay [6]; -0.149 in assay [7]. The composite z-score in [8] is -0.24; in [9], 0.665; in assay [10] it was -0.052. Further, the composite Z-score in assay [2] is 0.069 (inactive).
Take `CC(=O)c1ccc(C(O)C2C=CC3C(=O)NC(=O)C3N2Nc2ccc(Cl)cc2Cl)cc1` (stereo not given): the composite z-score in assay [1] was 0.843; in assay [3], -0.0151; in assay [4] it was -0.0097; in assay [5] it was 0.759; in assay [6], 2.15; in [7] it was -0.227. The composite z-score in assay [8] was -0.0077; in [9], 0.0823; in [10], -0.185. Moreover, the composite Z-score in [2] is 0.0186 (inactive).
Turning to `CC1CC/C=C\[C@H]2OC34C=CCN(c5ccc(Cl)cc5)C(=O)[C@H]3N(CCCO)C(=O)[C@]4(C)C2C(=O)O1` (stereo not given in full), the composite z-score was 0.784 in assay [1]; -0.235 in assay [3]; -0.18 in assay [4]; 0.931 in assay [5]; -0.42 in [6]; 0.569 in assay [7]. Further, the results for the composite z-score in assay [8], in assay [9] and in assay [10] were -0.38, -1.39 and -0.749, respectively. Besides, in [2], the composite Z-score is 0.182 (inactive).
Take `CN1C=C(C(=O)OCCS(C)(=O)=O)C(C(=O)OCCS(C)(=O)=O)=CC(CCCO)=CC1c1ccc(CN2CCCC2)cc1` (stereo not given): the composite z-score in assay [1] was 0.676; in assay [3], 0.405; in assay [4], -0.146; in assay [5], 0.746; in assay [6], 1.87; in assay [7], -0.197. Besides, the composite z-score was determined as 1.3 in assay [8], 0.369 in [9] and 0.907 in [10]. In addition, in assay [2], the composite Z-score was 0.48 (inactive).
Take `CC1CC/C=C\[C@H]2OC34C=CCN(CCN5CCOCC5)C(=O)[C@H]3N(CCCCCCO)C(=O)[C@@H]4C2C(=O)O1` (stereo not given in full): the composite z-score in [1] was -0.0754; in [3] it was -0.438; in assay [4], -0.14; in assay [5], 0.864; in assay [6], -0.686; in [7], -0.362. Besides, the composite z-score was -0.715 in [8], -0.756 in assay [9] and -1.53 in assay [10]. Also, in assay [2], the composite Z-score is 0.446 (inactive).
Take `C=CC[C@]1(C(=O)N(C)C)COC(c2ccc(OCCCO)cc2)=N1`: the composite z-score in [1] stood at 0.795; in [3] it was 0.298; in assay [4], 0.107; in assay [5] it was 0.914; in assay [6] it was 3.5; in assay [7], 1.41. Further, the composite z-score in assay [8] was 1.25; in assay [9], -0.492; in [10], 0.673. The composite Z-score in assay [2] was -0.0102 (inactive).
Consider `CC=CC(O)C1C=CC2C(=O)N(C)C(=O)C2N1NC(=O)OC(C)(C)C` (stereo not given), for which the composite z-score in [1] was 1.03; in assay [3], 0.0687; in assay [4], -0.173; in assay [5], 0.774; in assay [6], 0.439; in assay [7], 0.826. The composite z-score is -0.0008 in assay [8], 0.204 in [9] and 0.0815 in assay [10]. Also, the composite Z-score in assay [2] is 0.397 (inactive).
As for `COCCOC(=O)N1C(=O)[C@@]2(c3cc(C#Cc4ccc(OC)cc4)ccc31)[C@H](C(=O)N1CCCCCCC1)[C@H]1C(=O)O[C@H](c3ccccc3)[C@H](c3ccccc3)N1[C@@H]2c1ccccc1OCCO`, the composite z-score in [1] came to 0.768; in assay [3], 1.49; in assay [4], 0.793; in assay [5], 0.472; in [6], 3; in [7], 1.3. Moreover, the composite z-score came out at 1.3 in [8], 1.21 in assay [9] and 0.893 in assay [10]. For the same compound, the composite Z-score in assay [2] was 4.24 (inactive).
For `C=CCOC(=O)[C@H]1[C@@H]2C(=O)O[C@@H](c3ccccc3)[C@@H](c3ccccc3)N2[C@@H](c2ccc(OCCOC(=O)[C@H]3C[C@H]4C(=O)NCC(=O)N4[C@H]3c3ccc(O)cc3)cc2)[C@]12C(=O)Nc1ccc(I)cc12`, the composite z-score was 0.163 in assay [1]; -0.0647 in assay [3]; -0.104 in [4]; 0.0742 in [5]; 0.737 in assay [6]; 0.0174 in [7]. For the same compound, the composite z-score is 0.503 in assay [8], 0.677 in [9] and 1.13 in assay [10]. In [2], the composite Z-score was -0.0149 (inactive).
As to `COCC(=C=CC[C@@H](O)c1ccc(OCCO)cc1)C[C@@H](O)COCc1ccccc1`, the composite z-score was 0.769 in [1]; 0.0528 in assay [3]; -0.0796 in assay [4]; 0.805 in assay [5]; 2.3 in assay [6]; 0.686 in [7]. Besides, the composite z-score is 1.28 in assay [8], 0.0466 in [9] and 0.547 in [10]. The composite Z-score in assay [2] was -0.727 (inactive).
Consider `NC(=O)[C@@]1(CCS(=O)(=O)c2ccccc2)COC(c2ccc(OCCCO)cc2)=N1`, for which the composite z-score is 0.336 in assay [1]; 0.119 in assay [3]; 0.327 in assay [4]; 0.445 in assay [5]; 0.043 in assay [6]; -0.84 in [7]. The figures for the composite z-score in assay [8], in [9] and in assay [10] were -0.0922, -0.536 and 0.411, respectively. In assay [2], the composite Z-score is -0.823 (inactive).
Turning to `CCCCC(O)C1C=CC2C(=O)NC(=O)C2N1Nc1ccc(Cl)cc1Cl` (stereo not given), the composite z-score in [1] worked out at 0.891; in assay [3] it was 0.23; in assay [4], 0.0264; in [5], 0.253; in assay [6] it was 2.54; in [7], 0.0614. Moreover, the figures for the composite z-score in assay [8], in assay [9] and in assay [10] were 0.0434, -0.452 and 0.255, respectively. In addition, the composite Z-score in assay [2] is 0.593 (inactive).
With `CC(=O)NCCCC[C@@H]1NC(=O)[C@@H]2C[C@H](C(=O)NCCCCCC[N+](C)(C)C)[C@H](c3ccc(O)cc3)N2C1=O`, the composite z-score in assay [1] is -0.78; in assay [3] it was -0.0611; in [4], -0.0173; in assay [5] it was 0.188; in [6], 1.17; in [7], -0.414. Further, the composite z-score in assay [8] turned out to be 0.992; in assay [9], 0.965; in assay [10], 0.301. Also, in assay [2], the composite Z-score was 0.0461 (inactive).

Source of the values: PubChem BioAssay.
